# From PubChem BioAssay AID743279 (National Center for Advancing Translational Sciences (NCATS), 2014)
# Screen size: about 360,000 compounds; about 17,000 (4.7%) were called active. About 5% were inconclusive and are not listed. For the sample, actives were picked, then their nearest neighbours and some compounds at random. A number with no mark means an inactive call. Rule as the data show it: active = activity change below about -50%; inconclusive = mostly about -30% to -49%; inactive = weaker than that.
# Test: qHTS for Inhibitors of Inflammasome Signaling: IL-1-beta AlphaLISA Primary Screen
# Conditions: THP-1 LPS/ATP IL-1B secretion, 16 h; at 57.5 µM, stronger effect = lower value
# From the text: Inflammasomes are a set of intracellular multi-protein complexes that enable autocatalytic activation of inflammatory caspases and drive the innate immune response to counter harmful agents. […] A qHTS assay, based on AlphaLISA technology, was developed to screen the Molecular Libraries Small Molecule Repository (MLSMR) to look for novel inflammasome inhibitors. The assay detects IL-1B using AlphaLISA anti-IL-1B acceptor and donor beads. A decreased emission signal, indicating reduced IL-1B secretion, is the desired outcome for this assay. NIH Chemical Genomics Center [NCGC] NIH Molecular Libraries Probe Centers Network [MLPCN] MLPCN Grant: MH095513 Assay Provider: Shyam Biswal Ph.D., Johns Hopkins University Immunity. 2012 Jul 27;37(1):85-95. PMID: 22819042 [2] Curr Pharm Des. 2012;18(16):2320-8. PMID: 22390695
# Three microliters containing 3000 THP-1 cells were dispensed into the wells of solid, white, tissue culture treated Greiner 1,536-well plates. Library compounds and positive control, Glyburide, were pin-transferred (23 nL) by a Kalypsys pin-tool equipped with a 1,536-pin array, resulting in final compound concentration ranges of 2.5 nM to 57.5 uM. After 1 hr of cell culture incubation (37 °C, 5% CO2), 1 microL of 1 microg/mL lipopolysaccharide (250 ng/mL, final) and 5 mM ATP (1.25 mM, final) were added to stimulate the cells. After 16 hr of cell culture incubation with the compounds, 1.5 uL of anti-IL-1B acceptor beads (6 ug/mL, final) and biotinylated antibody (0.6 nM, final) were added to the plate, followed by a 1 hr incubation at ambient temperature. To detect the secreted IL-1B, 1.5 uL of AlphaLISA SA-Donor beads (24 ug/mL, final) were added, followed by 30 min of incubation in the dark at ambient temperature. The AlphaLISA signal was read by a PerkinElmer EnVision plate reader with an ultrasensitive luminescence detector and 1536 Plate HTS AlphaScreen aperture (excitation of 680nm and emission of 615nm).
# % is scaled to controls: 0 for no effect and ±100 for the full control effect.
row,SMILES,activity change
1,COc1ccc(-c2csc(NC3OC(=O)c4ccccc43)n2)cc1 (stereo unspecified),-77.8% (active)
2,Cc1cccc(N2CCN(C(=O)COCc3cc(-c4ccc5c(c4)OCO5)on3)CC2)c1C,-0.251%
3,O=C(/C=C/c1ccccc1)c1ccccc1O,-85.5% (active)
4,C[C@H](CO)N1C[C@H](C)[C@H](CN(C)CC2CC2)Oc2ccc(NC(=O)CCN3CCOCC3)cc2C1=O,18.8%
5,O=C(Cc1ccc([N+](=O)[O-])cc1)NCCc1ccc2c(c1)OCO2,0%
6,Cc1nc2ccccc2c(C(=O)O)c1-c1ccccn1,12.8%
7,COc1ccc(C/C(C)=N/NC(=O)c2cc(C)oc2C)cc1,-3.42%
8,CN(C)c1cccc(NC(=O)c2ccc(-c3ccc(F)c(F)c3)c3ccoc23)c1,-82.3% (active)
9,Cc1cc2nc(-c3ccc(Cl)cc3)c(Cc3cccc(F)c3)n2c(C)c1Br,0%
10,CCCc1ccc(C(O)c2ncc(-c3cccc(OC)c3)[nH]2)cc1 (stereo unspecified),26%
11,COCCNC(=O)C1C(=O)Nc2ccccc2C(=O)N1c1ccc2c(c1)OCCO2 (stereo unspecified),23.8%
12,CCCCc1ccc(S(=O)(=O)NC(=O)C2(C)CCN2C(=O)c2c(C)noc2C)cc1 (stereo unspecified),24.9%
13,CC1(C(=O)NCc2ccc3c(c2)OCO3)CCN1C(=O)Cc1cccs1 (stereo unspecified),-5.2%
14,COc1ccc(C(=O)NCc2ccc(Cl)cc2)cc1S(=O)(=O)N1CCCC1,-19.3%
15,CC1(C)OC(=O)C2=C(C[C@@H](C3CCCC3)O[C@@H]2c2ccc(Cl)cc2)O1,30.2%
16,CCOc1ccc(S(=O)(=O)NCCC(=O)NCC2CCCO2)cc1 (stereo unspecified),32.7%
17,CCCCCCN1C[C@@H](O)[C@H](n2cc(COC(=O)c3ccccc3)nn2)C[C@@H]1c1ccc(Cl)cc1,6.67%
18,Cc1ccn(CC(=O)NC2CCCN(Cc3ccccc3F)C2)n1 (stereo unspecified),-22.3%
19,Cc1ccc(-c2ccc(CN3C(C(C)C)C(=O)N(Cc4cn(CCC5OCCCO5)nn4)CCS3(=O)=O)cc2)cc1 (stereo unspecified),13%

row,SMILES,activity change
1,COc1ccc(-c2csc(C(O)c3cccc(Cl)c3)n2)cn1 (stereo unspecified),-7.83%
2,Clc1cccc(N=C2NN=C(c3ccc4c(c3)OCCO4)CS2)c1,-71.7% (active)
3,C[C@H](CO)N1C[C@H](C)[C@H](CN(C)C(=O)c2ccncc2)OCc2ccccc2-c2c(n(C)c3ccccc23)C1=O,42.4%
4,COc1cccc(-c2nc3nc(C)cc(C)n3c2NC2CCCCC2)c1,8.2%
5,O=C(O)C(CCc1ccccn1)c1ccccc1 (stereo unspecified),-10.2%
6,CCOC(=O)[C@]12CCCC=C1N(Cc1ccc(Cl)cc1Cl)C(=O)[C@H](CC(=O)N1CCCCC1)C2,-12.7%
7,CCCc1nnc(NC(=O)CCC(=O)N2CCN(S(=O)(=O)c3ccc(OC)cc3)CC2)s1,-1.97%
8,CCc1cccc(C)c1N(C(=O)Cn1c(CO)nc2ccccc21)C(C)COC (stereo unspecified),-5.47%
9,CC(C)(C)OC(=O)C[C@@H]1C/C=C\C[C@@H](CC(=O)N(CCO)Cc2ccccc2)C(=O)N[C@H](Cc2ccccc2)COC1=O,-12.5%
10,O=C1CC[C@@H](C(=O)N2CSC[C@@H]2C(=O)Nc2ccc(C(F)(F)F)cc2)N1,-1.13%
11,CCOC(=O)C=Cc1ccc(C(=O)OCC)[nH]1,12.1%
12,C[C@@H]1C[C@@H]2O[C@H]2/C=C\C=C\C(=O)Cc2c(Cl)c(O)cc(O)c2C(=O)O1,-108% (active)
13,CCN(CC)P(=O)(Nc1ccc(SC(F)F)cc1)c1ccc(N(C)C)cc1NC(=O)c1ccco1 (stereo unspecified),-50.2% (active)
14,CCN1CCN(C(=O)CN(C)S(=O)(=O)c2ccc(OC)cc2)CC1,-5.95%
15,CC1(Oc2ccccc2-c2ccno2)CCN(Cc2ccc(-c3ccccc3)o2)C1 (stereo unspecified),5.25%
16,CSc1nc(-c2ccccc2)nc(C(Cl)Cl)n1,-99.1% (active)
17,Cc1cc2cc3c(cc2nc1SCC(=O)Nc1c(C)cccc1C)CCC3,13%
18,CCCn1nnnc1NC(=O)COc1ccc(Cl)cc1C,-5.09%
19,CC1C(=O)Nc2ccccc2N1C(=O)c1ccc(F)cc1F (stereo unspecified),10.1%

row,SMILES,activity change
1,CC(C)(C)S(=O)(=O)N1Cc2cc(CO)cc(CCO)c2[C@H]1CCO,8.29%
2,CC(C)(C)NC(=O)c1cc(NC(=O)c2ccco2)cc(NC(=O)c2ccco2)c1,3.33%
3,N#Cc1nc(Cc2cccc3ccccc23)oc1NCc1ccc2c(c1)OCO2,-53.4% (active)
4,O=[N+]([O-])c1ccc(C(S(=O)(=O)Cc2ccccc2)S(=O)(=O)Cc2ccccc2)cc1,-14.4%
5,C/C(=N\Nc1ccccc1)c1cccs1,40.5%
6,CS(=O)(=O)N(CC(=O)N1CCCCCC1)c1cccc(Cl)c1Cl,-9.4%
7,COc1cccc(/C=C/C(=O)OCC(=O)N2CCN(c3ccccc3)CC2)c1,-25.8%
8,Cc1ccc(S(=O)(=O)N2CCCC2C(=O)OCc2nc3sc(C)c(C)c3c(=O)[nH]2)cc1 (stereo unspecified),-4.97%
9,O=C(Nc1cccc(-c2nc3ncccc3o2)c1)c1ccco1,-57% (active)
10,O=C(Cn1cc(C(=O)C2CC2)c2ccccc21)Nc1ccccc1Cl,-2.81%
11,CC(C)n1c(-c2cccs2)nc2ccccc21,-1.34%
12,O=C(Nc1cc(Br)ccc1F)c1nc[nH]c1C(=O)NCc1ccccc1,-4.71%
13,OC(COc1ccc(Br)cc1)CN1CCCC1 (stereo unspecified),-27.2%
14,C=CCn1c(CC(=O)Nc2cccc(OC)c2)nnc1SCC(=O)NC1CCCCC1,-18.6%
15,C=CCOc1ccc(/C=C/C(=O)OC(C)C(=O)Nc2ccc(NC(C)=O)cc2)cc1 (stereo unspecified),-0.196%
16,Cc1cccc(NC(=O)CSC(N)=O)c1C,-90.9% (active)
17,COc1ccc(-c2cc3nc(NCCOc4ccccc4)ccn3n2)cc1,-17.4%
18,C[C@H]1CN([C@@H](C)CO)C(=O)c2cc(-c3ccccc3F)cnc2O[C@H]1CN(C)C(=O)C1CCOCC1,13.6%
